aDG glyco act – increases alpha dystroglycan glycosylation | Pro5-aDG cells, alpha-DG glycosylation AlphaScreen (IIH6); 0% Pro5, 100% B10-LARGE cell signal | activation, % at 10 µM | 0.22% of 360,000 active | AID 624168;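 active means activation of at least 8% versus controls, or a plate z-score of at least 8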;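 further: Pro5 are CHO cells carrying HIG-tagged alpha-DG that lacks glycosylation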
LGR2 inh – inhibitors of bursicon-induced Drosophila LGR2 receptor cAMP signaling. HEK293 LGR2, CRE-luciferase, bursicon-stimulated, 4 h. inhibition, % at 9.99 µM. 0.35% of 380,000 active. AID 720647;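 active means drop in luminescence signal, shown as inhibition above about 50% in the replicate tests, limit read from the data, passing the limit was not always enough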;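 further: agonist challenge used bursicon conditioned medium at about half maximal strength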
HSP90 inh – blocks HSP90-mediated luciferase refolding in reticulocyte lysate; Rabbit reticulocyte lysate, luciferase refolding luminescence, 3 h; inhibition, % at 5.6 µM; 0.91% of 290,000 active; AID 1789;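 active means inhibition above the screen-wide mean plus 3 SD, computed separately per campaign, cut at about 16% in these data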;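 further: 0% = DMSO wells and 100% = 60 µM geldanamycin wells; inhibitors lower the luminescence because luciferase stays unfolded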
TWEAK-Fn14 inh – inhibitors of TWEAK-Fn14 interaction signaling; TWEAK-stimulated Fn14 reporter cells, luciferase luminescence, 8 h; inhibition, % at 10 µM; 2% of 360,000 active; AID 1159606; in the data active means inhibition above about 50%
TROY NFkB inh – inhibitors of TROY-dependent NF-kB signaling. AID 1347056. inhibition, % at 10 µM. Q293 LMP1-TROYcd NF-kB luciferase reporter, 4 h. 0.98% of 360,000 active;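 active means compounds whose plate-normalised and pattern-corrected inhibition of the luciferase reporter signal at the single screening dose is 50% or more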
EBV LMP1 NFkB – inhibitors of Epstein-Barr LMP1-induced NF-kappaB reporter. LMP1-induced NF-kappaB luciferase reporter cells, luminescence. inhibition, % at 12.5 µM. 0.69% of 350,000 active. AID 504558; in the data active means inhibition above about 41%;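 further: 0% = neutral control wells and 100% = reference inhibitor control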
HSP90 inh confirm – confirmation of HSP90 inhibitors. shares compounds with HSP90 inh. rabbit reticulocyte lysate, luciferase refolding luminescence, 3 h. inhibition, % at 5.9 µM. 64% of 2,300 active. AID 1846; in the data active means inhibition above about 18%;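 further: 0% = vehicle wells and 100% = reference inhibitor wells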
FLuc counter – counter-screen for HSP90 inhibitors: inhibitors of firefly luciferase. shares compounds with HSP90 inh. purified native firefly luciferase, luminescence. inhibition, % at 5.9 µM. 48% of 2,300 active. AID 1847;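 active means inhibition above the mean inhibition of all tested sample wells plus 3 SD, cut at about 10% in these data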;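 further: 0% = DMSO with luciferase and 100% = wells lacking luciferase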
Target sequence (P08659 whole entry, looked up): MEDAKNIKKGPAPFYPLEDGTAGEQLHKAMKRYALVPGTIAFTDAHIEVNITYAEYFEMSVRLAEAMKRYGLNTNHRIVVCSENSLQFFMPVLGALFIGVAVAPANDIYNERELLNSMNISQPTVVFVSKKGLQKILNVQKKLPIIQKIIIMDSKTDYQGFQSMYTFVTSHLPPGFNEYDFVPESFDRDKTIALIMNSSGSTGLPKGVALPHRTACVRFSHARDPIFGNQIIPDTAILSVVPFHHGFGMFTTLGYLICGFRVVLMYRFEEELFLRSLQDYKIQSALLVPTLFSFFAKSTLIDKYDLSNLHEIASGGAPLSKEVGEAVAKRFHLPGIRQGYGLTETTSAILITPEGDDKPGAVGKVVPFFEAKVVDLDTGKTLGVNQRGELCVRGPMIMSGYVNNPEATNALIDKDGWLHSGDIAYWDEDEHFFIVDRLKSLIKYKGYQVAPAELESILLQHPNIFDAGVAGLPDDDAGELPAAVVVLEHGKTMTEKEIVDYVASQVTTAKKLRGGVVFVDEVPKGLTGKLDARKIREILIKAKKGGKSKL
An asterisk follows results filed as active; ? = inconclusive; nt = not tested or not shown. A selection: hits, their analogues and other compounds. The true share with any hit is near 2.6%.

SMILES	aDG glyco act	LGR2 inh	HSP90 inh	TWEAK-Fn14 inh	TROY NFkB inh	EBV LMP1 NFkB	HSP90 inh confirm	FLuc counter
Cc1cc(C(=O)CSc2ccc(F)cc2)cc(C)c1OC(=S)N(C)C	0	nt	75*	100*	nt	24	70*	74*
O=C(CSc1nnc(-c2cccnc2)o1)Nc1ccc(F)cc1	0	-2	nt	-6	-11	-1	nt	nt
CCOC(=O)c1sc(NC(=O)c2ccc(C)o2)nc1C	0	nt	45*	9	-26	-24	44*	-14
COc1ccccc1C(=O)O/N=C(\N)c1ccccn1	0	?	28*	74*	55*	22	2	4
COCC(=O)Nc1ccc2c(c1)[C@@H]1C[C@@H](CC(=O)N3CCOCC3)O[C@H](CO)[C@@H]1O2	nt	2	nt	nt	nt	nt	nt	nt
O=C(NCCCN1CCOCC1)c1ccc2c(c1)N(Cc1ccc(F)cc1)CCS2	0	15	5	-1	24	-7	nt	nt
COc1ccc(C)cc1NC(=O)NNC(=O)C(C)Oc1ccc(F)cc1Cl (configuration not stated)	0	-3	20*	4	4	7	3	-2
O=C(NCCc1ccccc1)c1ccccc1NC(=O)C1CC=CCC1C(=O)O (configuration not stated)	0	5	45*	-3	5	-19	-10	-12
COc1cccc(C(=O)Nc2ccc3c(c2)C(=O)N(C)[C@@H]2CC[C@@H](CC(=O)NCc4ccccc4F)O[C@H]2CO3)c1	nt	1	nt	nt	nt	nt	nt	nt
CCN(CC)c1ccc2nc3c4ccccc4c(=O)cc-3oc2c1	nt	-35	47*	nt	nt	nt	48*	32*
Oc1c(/C=N/c2ccccn2)sc2ccccc12	0	-82	3	37	-4	-20	nt	nt
COc1ccc(-c2noc(CCC(=O)NCC3CCCO3)n2)cc1 (configuration not stated)	0	-7	0	10	16	-2	nt	nt
O=C(/C=C/c1ccccc1)Nc1ccc(N2CCCCC2)cc1	0	-37	-5	-38	-37	-15	nt	nt
O=C(NCCc1ccccc1)c1ccc2nccnc2c1	0	68*	40*	93*	57*	50*	52*	41*
Cc1cc(=O)n(-c2ccc(O)cc2)[nH]1	0	nt	18*	10	-4	4	-2	-4
CCC(=O)Nc1cccc(-c2ccc(N3CCC(C)CC3)nn2)c1	0	?	33*	60*	22	19	66*	45*
CCOc1ccc(C(=O)N2CCCC2)cc1	0	-1	-1	12	-11	-10	nt	nt
CCNC(=O)[C@@H]1[C@@H](CO)[C@@H]2Cn3c(ccc(-c4ccccc4F)c3=O)[C@H]1N2CC1CC1	nt	-9	nt	nt	nt	nt	nt	nt
CC(=NC1CCCC1)c1c(C)[nH]n(-c2nc3ccccc3s2)c1=O	0	nt	19*	42	42	-33	19*	1
Cc1c(NC(=S)NC(=O)c2cc3ccccc3o2)cccc1C(=O)O	0	-100	21*	2	-45	-19	20*	-16
CN(C)C(=O)C[C@H]1C[C@@H]2c3cc(NC(=O)c4ccc5c(c4)OCO5)ccc3O[C@@H]2[C@H](CO)O1	nt	9	nt	nt	nt	nt	nt	nt
CCCN1[C@@H]2c3ccc(-c4ccncc4)c(=O)n3C[C@@H]2[C@@H](CO)[C@@H]1C(=O)N1CCOCC1	nt	-8	nt	nt	nt	nt	nt	nt
CCOc1ccc(N2CC(C(=O)Nc3ccc4c(c3)OCO4)CC2=O)cc1 (configuration not stated)	0	0	0	17	-13	1	nt	nt
Cc1cc2cc3c(cc2nc1SCC(=O)N1CCCC1)OCCO3	0	4	-2	10	-11	-12	nt	nt
CC(C)(C)c1ccc(C(=O)NC(=S)Nc2nc3c(s2)CCCC3)cc1	1	16	24*	82*	84*	5	57*	38*
CCCC(=O)NC(=S)Nc1c(C)cc(Br)cc1C	0	-32	0	34	45	2	nt	nt
Cc1ccc(-c2onc3ccc(C4OCCO4)cc23)cc1	0	-46	35*	1	-61	-14	1	-20
Cc1ccc(C(=O)O/N=C(\N)c2ccccn2)c(C)c1	1	101*	92*	104*	87*	87*	97*	94*
